Screening data from PubChem.
Compounds with a hit are over-represented: about 0.42% of the library has one in this group of screens.
B2AR arrestin: qHTS assay of beta-arrestin-biased ligands of beta2-adrenergic receptor; Beta-2 adrenergic receptor (Homo sapiens), P07550; beta-arrestin recruitment to beta2AR, cell-based reporter; Potency, µM (series often up to 46.1 µM), usual class: activators; 330,000 compounds, 0.02% hits; AID 492947, 2010; also: nearly all actives have a fitted effect of over 65% in size
PGK inhibitor: qHTS Assay to Find Inhibitors of Phosphoglycerate Kinase | Potency, µM (series often up to 57.5 µM), usual class: inhibitors | AID 602233, 2012 | Phosphoglycerate kinase, glycosomal (Trypanosoma brucei brucei), P07378 | PGK/GAPDH coupled, Kinase-Glo luminescence, 60 min | 380,000 compounds, 0.043% hits; also: nearly all actives have a fitted effect of over 60% in size
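Luminescent ATP detection (Kinase-Glo Plus) follows a 60-minute room-temperature incubation, with wells lacking PGK as controls. Buffer: 100 mM TEA (pH 7.6), 5 mM MgCl2, 0.01% Tween-20. Coupling enzyme GAPDH (100 nM final) supplies unstable 1,3-BPG in-well.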
BCR signal inh: qHTS Assay to Find Inhibitors of Chronic Active B-Cell Receptor Signaling | AID 493014, 2011 | 340,000 compounds, 0.05% hits | Potency, µM (highest dose often 46.1 µM), most hits filed as inhibitors | ABC-DLBCL IkBa-CBG/CBR reporter, luminescence ratio, 4 h; active = well fitted inhibition curve with a large enough effect in the signal ratio, with a control signal flat, not every such curve was filed as active; inconclusive = small, poorly fitted or top-dose-only effect, or effect the other way, or a change in a side signal; the % refers to the signal ratio
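Concentration-response series (up to 46 uM) were applied to TMD8 dual-reporter cells for 4 h at 37C with doxycycline. Green/red ratio, after filter-overlap correction, defined %Activity; red signal alone was normalised to basal cells and zero luminescence.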
GLS inhibitor: qHTS for Inhibitors of Glutaminase (GLS). GLS enzymatic activity, qHTS titration. Potency, µM (series often up to 45.5 µM), actives largely listed as inhibitors. 410,000 compounds, 0.21% hits. AID 624170, 2012. Glutaminase kidney isoform, mitochondrial (Homo sapiens), O94925
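Glutamate formation by hKGA was monitored fluorometrically using coupled glutamate oxidase, HRP and Amplex Red. Substrate was added as 1 mM L-glutamine solution; incubation was 30 min at RT after an initial read.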
Pin1 inhibitor: qHTS Assay to Find Inhibitors of Pin1 | Potency, µM (top dose mostly 115 µM), usual class: inhibitors | AID 504891, 2011 | 390,000 compounds, 0.009% hits | Peptidyl-prolyl cis-trans isomerase NIMA-interacting 1 (Homo sapiens), Q13526 | Pin1 FP peptide displacement, HiFluor488, 10 min; active = well fitted inhibition curve with a large enough effect in the polarisation, with a control signal flat, not every such curve was filed as active; inconclusive = small, poorly fitted or top-dose-only effect, or effect the other way, or a change in a side signal; inactive = no such curve, though single readings can be large or run the other way; the % refers to the polarisation
Target sequence (Q13526 whole entry, looked up): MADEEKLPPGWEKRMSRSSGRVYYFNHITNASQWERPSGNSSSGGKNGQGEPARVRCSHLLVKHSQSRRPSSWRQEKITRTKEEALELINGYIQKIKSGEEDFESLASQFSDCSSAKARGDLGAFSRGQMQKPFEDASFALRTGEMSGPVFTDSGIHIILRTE
Tb PFK block: qHTS Assay to Find Inhibitors of T. brucei phosphofructokinase | T. brucei PFK, ADP-Glo luminescence | Potency, µM (doses to about 57.5 µM), actives largely listed as inhibitors | 330,000 compounds, 0.17% hits; also: nearly all actives have a fitted effect of over 60% in size
Target sequence (O15648 whole entry, looked up): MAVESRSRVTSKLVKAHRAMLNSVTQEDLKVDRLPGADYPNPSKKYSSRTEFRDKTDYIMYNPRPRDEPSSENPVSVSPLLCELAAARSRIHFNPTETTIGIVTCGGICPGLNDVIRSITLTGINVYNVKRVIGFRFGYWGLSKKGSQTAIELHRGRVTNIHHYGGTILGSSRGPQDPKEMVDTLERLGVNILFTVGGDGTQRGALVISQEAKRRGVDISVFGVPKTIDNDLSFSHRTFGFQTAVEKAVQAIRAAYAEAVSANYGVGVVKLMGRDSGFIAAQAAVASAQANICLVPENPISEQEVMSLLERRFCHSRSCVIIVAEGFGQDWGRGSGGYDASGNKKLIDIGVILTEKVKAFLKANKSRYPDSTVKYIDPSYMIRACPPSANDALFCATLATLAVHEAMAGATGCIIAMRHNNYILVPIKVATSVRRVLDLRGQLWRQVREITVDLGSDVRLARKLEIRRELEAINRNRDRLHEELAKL
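Compounds were pin-transferred as a titration series up to 57 uM into substrate buffer (0.5 mM F6P, 0.1 mM ATP, pH 8.0), then 1.25 nM PFK was added and reactions ran 45 min before ADP-Glo detection.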
A number is an active result; n = inactive; u = inconclusive; x = not tested or not shown. Unless noted, calls follow the shape of the dose curve; as a rule, active = well fitted curve in the direction sought with a large enough effect; inconclusive = small, poorly fitted or top-dose-only effect, or another doubt; inactive = no such curve, though single readings can be large; an effect the other way counts as inactive or inconclusive.

SMILES	B2AR arrestin	PGK inhibitor	BCR signal inh	GLS inhibitor	Pin1 inhibitor	Tb PFK block
COc1ccc(-c2nc3c(C#N)c[nH]n3c2NC2CCCC2)cc1	x	n	x	13µM	u	x
CC(C)NC[C@@H](O)c1ccc(O)c(O)c1	x	n	n	n	u	u
CCc1ccccc1NC(=O)CSc1nc2n[nH]c(C)c2c(=N)n1-c1cccc(C)c1	x	n	u	n	n	x
CC(=O)NC1CCN(c2nc(-c3ccc(Br)cc3)cs2)CC1	x	x	x	x	n	x
C=CCOc1ccccc1C1C2=C(CC(C)(C)CC2=O)Nc2c1c(=O)n(C)c(=O)n2C (stereo not given)	n	n	u	n	n	n
COc1cccc(-c2coc3c(C)c4oc(=O)c(CCC(=O)O)c(C)c4cc23)c1	n	n	u	u	u	n
O=C1CCc2cc(S(=O)(=O)Nc3ccncc3)ccc2N1	x	x	x	x	n	x
CCc1nc(SCC(=O)NNC(=O)c2ccc(OC)cc2)c2ccccc2n1	n	n	n	8.9µM	n	n
O=c1cc(-c2ccccc2Cl)oc2c(NS(=O)(=O)c3cc(Cl)cc(Cl)c3O)ccc(O)c12	n	u	u	n	22µM	n
CCC(=O)NC(c1cccs1)c1ccc2cccnc2c1O (stereo not given)	13µM	n	n	n	n	n
C=C1C[C@@H]2[C@H]3CCC4=CC(=O)C=C[C@]4(C)[C@@]3(F)[C@@H](O)C[C@]2(C)[C@]1(O)C(=O)COC(C)=O	x	x	x	n	x	x
Cc1ccc(C(=O)OCc2nc3ccsc3c(=O)[nH]2)o1	n	n	u	n	n	n
COc1ccc2ccccc2c1/C=N/Nc1cccc(C(=O)O)c1	n	n	u	7.9µM	n	n
COc1ccccc1Nc1ccc(N)cc1	n	n	n	11µM	n	n
O=C(CCCOc1ccccc1)N1CCN(c2ccccc2)CC1	n	n	n	n	n	n
Oc1c(Cl)cc(Cl)c2c1NCCC2	n	n	n	11µM	n	n
COc1ccc(C2Nc3ccccc3NC3=C2C(=O)CC(C)(C)C3)cc1O (stereo not given)	n	n	n	13µM	u	n
CCCSc1nc(C)c(C(C)=O)cc1C#N	n	n	18µM	n	n	n
C[n+]1c(-c2ccccc2)cc2c(=Cc3ccc([N+](=O)[O-])cc3)c3ccccc3n21	x	n	x	10µM	n	x
CC1=CC(C)(C)NC(=S)N1c1cccc2cc(S(=O)(=O)O)ccc12	n	n	n	11µM	n	n
CCc1ccc(/C(C)=N/NC(=O)CNC(=O)/C=C/c2ccccc2OC)cc1	n	n	n	n	n	n
COc1ccc(/C=N/NC(=O)CCn2cnc(-c3ccccc3)c2-c2ccccc2)cc1	n	n	23µM	n	n	n
O=C(O)c1ccccc1NS(=O)(=O)c1ccc(N/N=C/c2cccc(O)c2O)c([N+](=O)[O-])c1	x	8.91µM	x	n	x	x
Cc1cc2c(s1)c1cnn(Cc3ccc(OC(F)F)cc3)c(=O)c1n2C	x	x	x	x	n	x
COC(=O)c1ccc(=O)c2nc3/c(=C/O)c(O)cc(=O)c3[nH]c12	n	n	u	5µM	7.1µM	n
SMILES	B2AR arrestin	PGK inhibitor	BCR signal inh	GLS inhibitor	Pin1 inhibitor	Tb PFK block
O=C1c2ccccc2C(=O)N1c1ccccc1O	x	x	x	x	n	x
CCc1ccc(N2CC(C(=O)OCc3nc4ccsc4c(=O)[nH]3)CC2=O)cc1 (stereo not given)	n	n	n	18µM	u	n
CC(C)C[C@@H](NC(=O)[C@@H](COC(C)(C)C)NC(=O)[C@H](Cc1ccc(O)cc1)NC(=O)[C@@H](CO)NC(=O)[C@@H](Cc1c[nH]c2ccccc12)NC(=O)[C@@H](Cc1cnc[nH]1)NC(=O)[C@@H]1CCC(=O)N1)C(=O)N[C@H](CCCN=C(N)N)C(=O)N1CCC[C@H]1C(=O)NNC(N)=O	x	x	x	n	x	x
COc1cccc(CN2C(=O)c3ccccc3NC2c2ccc(OC)c(COc3ccc(NC(C)=O)cc3)c2)c1 (stereo not given)	x	x	x	x	n	x
CC(/C=C1\SC(=S)N(CCCC(=O)Nc2ccc(C(=O)O)c(O)c2)C1=O)=C\c1ccccc1	x	n	u	n	54µM	n
CC(=O)n1c(-c2ccccc2)c(-c2ccccc2)n(C)c1=O	x	n	x	31.6µM	n	x
O=C(NCCO)Nc1ccc2nc(-c3ccco3)c(-c3ccco3)nc2c1	n	x	u	x	x	1.9µM
Cc1cc(C)c(S(=O)(=O)/N=C2/C=C(Sc3ncn[nH]3)C(=O)c3ccccc32)cc1C	n	u	u	n	38µM	u
CC(=O)N1CCCc2cc(S(=O)(=O)Nc3ccc(C)c(C)c3)ccc21	x	x	x	x	n	x
O=C(Nc1ccc(O)c2ncccc12)c1ccccc1F	x	x	x	x	n	x
CCOC(=O)[C@H](CCc1ccccc1)NC(C)C(=O)N1CC2(CC1C(=O)O)SCCS2 (stereo not given in full)	x	x	x	n	x	x
Cc1ccc(NS(=O)(=O)c2ccc3[nH]c(=O)[nH]c3c2)cc1C	x	x	x	x	n	x
CCCCCCc1ccc(C(=O)CCN(C)C)cc1	x	x	x	x	n	x
Cc1cccc(-c2ccc3ncnc(N(C)Cc4ccco4)c3c2)c1	n	x	u	x	x	n
O=C(O)c1cc(N/N=C/c2c[nH]c3ccccc23)ccc1Cl	n	n	u	14µM	n	n
COc1ccc(OC)c(CCNC(=O)Cn2sc3nc(C)cc(C)c3c2=O)c1	n	x	u	x	x	2.4µM
Cc1ccc(NS(=O)(=O)c2ccc3c(c2)N(C)CCO3)cc1C	x	x	x	x	n	x
O=C1c2ccccc2C(=O)N1c1ncccc1O	x	x	x	x	n	x
COc1ccc(CN2CSC(=S)N(Cc3ccc(OC)cc3)C2)cc1	n	n	16µM	n	n	n
NC1CCN(c2nc(-c3ccc(Br)cc3)cs2)CC1	x	x	x	x	n	x
Cc1ccc(NS(=O)(=O)c2cc3c(cc2-c2ccco2)NC(=O)CO3)cc1C	x	x	x	x	n	x
OCCCc1n[nH]c(=S)n1-c1ccccc1	n	n	u	n	n	n
NC(=O)C1CCN(c2ncc(-c3ccc4c(c3)OCCCO4)s2)CC1	x	x	x	x	n	x
NC(=S)n1[nH]c(-c2ccc([N+](=O)[O-])cc2)c(N=Nc2ccc(Cl)cc2)c1=O	16µM	n	10µM	n	u	n
Nc1ccc(C(=O)Nc2ccc3c(O)cc(S(=O)(=O)O)cc3c2)cc1	x	n	x	6.3µM	n	x
Cn1c(N2CCCC2)nc2c1c(=O)n(Cc1ccc(Cl)cc1)c(=O)n2C	n	n	n	12.6µM	n	n
